The experiment has as its system HL-60(TB) leukemia. In words: NCI-60 one-dose screen, 48 h (100 = growth as untreated, 0 = no growth, -100 = all killed). Particulars: 10 µM unless noted.

Where “and” joins values, the source holds several entries; their conditions need not be identical. Identical values can stand only once. This is part of a sample that, as a whole, favours compounds with a hit. Of some 83,000 tested, about 20% had one in any assay.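 For each line, cells grew in 96-well plates with the test compound present at a single concentration for 48 hours.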 Values without a mark were called inactive. Calls of active or inactive are those of the source. Rule for the calls: active = growth percent below 10; inactive = the rest.

On to `Cc1nc(N)ncc1-c1ccc2ncnc(N3CCc4cc(F)c(Cl)cc43)c2c1`, for which the growth is 46.6%.
Under `CCOc1ccc(C(=O)NC(=S)Nc2ccc(S(N)(=O)=O)cc2)cc1` stands 103% [100 µM]; under `CC1=C2C(=C[C@@](C)(COCOCCCl)[C@@H]2O)C(=O)[C@](C)(O)C12CC2`, -31.8% (active).
Consider `O=C(c1ccc(Cl)cc1)C1[C@H](c2ccccc2Br)[C@@H](c2ccccc2)NC12C(=O)Nc1ccc(Br)cc12` (stereo partly drawn), for which the growth was -6.61% (active).
In the case of `C=CC[N+](C)(C)CCn1c2ccccc2c2nc3cc(C)c(C)cc3nc21`, the growth is 97.7%.
In the case of `COc1ccc(-c2cc(C(=O)N=Nc3c(O)[nH]c4ccc(F)cc34)c3ccccc3n2)cc1` it was 51.6%; in that of `CCCCSc1nc(Nc2ccc(/C(C)=N/NC(N)=S)cc2)c(C#N)c(-c2ccc(OC)cc2)n1`, 92.2%.
Under `COc1cc(NC(=O)C(C)C)ccc1C(=O)NC(=S)Nc1ccc(S(N)(=O)=O)cc1` stands 92.5%.
As for `CC(C)(C)OC(=O)N1C/C(=C\c2ccc(F)cc2)C(=O)/C(=C/c2ccc(F)cc2)C1`, the growth was -6.78% (active).
Under `N#Cc1c(NC(=O)c2cccc(C(F)(F)F)c2)sc2c1CCC(O)=C2` stands 30%.
Under `CC(C)(C)c1ccc(OCc2nc3ccccc3n2-c2cccc(N)c2)cc1` stands 67.8% and 98.6%; under `CCCCCCCCc1ccc(C(=O)Nc2cccc(P(=O)(O)O)c2)cc1`, 101%.
Under `COc1ccc(-c2nc3ccc(C(=O)NN4C(=O)c5ccc([N+](=O)[O-])cc5C4=O)cc3[nH]2)cc1` stands 104%.
On to `C=Cn1cc(C(=O)O)c(=O)c2cc(F)c(N3CCN(c4nccc(-c5nccs5)n4)CC3)cc21`, for which the growth is -24.7% (active).
Under `COc1ccc(-n2c(SCC(=O)NNS(=O)(=O)c3ccccc3)nc3ccc(Cl)cc3c2=O)cc1` stands 107%; under `O=C(CNc1nc(-c2ccccc2)cs1)Nc1cccc(Cl)c1`, -2.63% (active); under `Cn1nc(C(F)(F)F)cc1-c1cc(Cl)c(COc2ccc(Cl)cc2)c(-c2ccc(Cl)c(C(F)(F)F)c2)c1O`, -22.5% (active).
`Cc1ccc2c(c1)C(=O)/C(=C/c1ccc([N+](=O)[O-])cc1)S2`: the growth is 107%.
In the case of `Cc1cccc(NC(=O)CSc2nc3ccc(F)cc3c(=O)n2-c2ccc(Cl)cc2)c1C` it was 96.4%; in that of `COc1cc(CNC(=O)C[C@H](C)CCC=C(C)C)ccc1OCc1cn(-c2ccc(Br)cc2)nn1`, 88.4%; in that of `Cc1ccc(C2CC(c3ccc(NC(=O)Nc4ccccc4)cc3)=NN2c2ccc(S(C)(=O)=O)cc2)cc1` (stereo not drawn), 13.4%.
For the molecule `N#Cc1c(-c2ccccc2Cl)cc(-c2c[nH]c3ccccc23)[nH]c1=O`, the growth is 68.4%.
Consider `CS(=O)(=O)c1ccc(-n2nc(C(=O)NCc3ccccc3)cc2-c2ccc(Cl)cc2)cc1`, for which the growth is 83%.
Under `O=C(O)CCN1C(=O)/C(=C/C=C/c2ccc([N+](=O)[O-])o2)SC1=S` stands -11% (active); under `Cc1noc2c(Cc3ccc([N+](=O)[O-])cc3)nn(CC(=O)N/N=C/c3ccc(Br)cc3)c(=O)c12`, 95.4%; under `CC12CC[C@@H]3[C@]4(C)COC(c5cn[nH]c5-c5ccc(Br)cc5)O[C@@H]4CC[C@@]3(C)[C@@H]1CC(C1=CCOC1=O)O2` (stereo partly drawn), 27.2%.
On to `CC(=O)NS(=O)(=O)c1ccc(NC(=O)CSC2=NC(c3ccccc3)C(C(C)=O)=C(C)N2)cc1` (stereo not drawn), for which the growth is 97.4%.
As to `FC(F)(F)c1cc2c(Cl)ncnc2n1CCC1CCOCC1`, the growth was -59.6% (active).
Under `COc1ccc(C2=NN(C(C)=O)C(c3ccc(OCc4ccc(Cl)cc4)c(OC)c3)C2)cc1OC` (stereo not drawn) stands 34.6%.
In the case of `COc1cc2cc(C(=O)N3C[C@@H](CCl)c4c3cc(OC(=O)N(CCC(=O)N3CCN(C)CC3)C3CCCCC3)c3ccccc43)[nH]c2c(OC)c1OC` it was -55.9% (active); in that of `O=C(N=Nc1c(O)[nH]c2ccc([N+](=O)[O-])cc12)c1ccc2nc(-c3ccccc3)[nH]c2c1`, 84.7%; in that of `CC(=O)c1c(N)c(C#N)cn1-c1ccc(Cl)cc1Cl`, 102%.
In the case of `CC(C)C(C(=O)O)n1c(O)c(/C=C2/C=c3cc4c(cc3=NC2=O)OCO4)sc1=S` (stereo not drawn) it was 105%; in that of `Cc1cc2nc3c4ccccc4n(CCO)c3nc2cc1C`, 101%.
`Cc1cc2nc3c4ccccc4n(CCCN(C)C)c3nc2cc1C`: the growth was -40.5% (active).
For `O=C(Cn1c(/C=C/c2ccccc2)nc2ccccc2c1=O)Nc1ccc(Cl)cc1`, the growth is 99.2%.
In the case of `CNS(=O)(=O)N1CCc2c(Br)c3c(c(OC)c2C1CCc1ccccc1)OCO3` (stereo not drawn) it was -36.1% (active); in that of `CC(=O)c1ccc(Nc2nc(SCCC(C)C)nc(-c3ccc(F)cc3)c2C#N)cc1`, 91.8%.
In the case of `Nc1nc(Nc2ccc(Cl)cc2)n(Cc2cccc(Br)c2)n1` it was -14.2% (active); in that of `CN(C)c1nc(NCCNS(=O)(=O)c2ccc(C(=O)/C=C/c3ccc(F)cc3)cc2)nc(Nc2ccc(F)cc2)n1`, -38.7% (active); in that of `CN1C(=O)N(C)C2SC(N/N=C/c3ccccc3)=NC21` (stereo not drawn), 8.73% (active).
As for `Cc1ccc(/C=C/C(=O)c2ccc(S(=O)(=O)NCCNc3nc(N(C)C)nc(N4CCOCC4)n3)cc2)cc1`, the growth was 30.7%.
Under `O=c1[nH]c2ccccc2cc1CSc1ccc(Nc2nccc(-c3ccc(Cl)cc3)n2)cc1` stands 74.8%.
In the case of `S=C(NCCc1ccccc1)Nc1ccc(OCc2nc3ccc(Cl)cc3[nH]2)cc1` it was 11.6%; in that of `COc1ccc(-c2cc(-c3cc(OC)c(OC)c(OC)c3)[nH]c(=O)c2C#N)cc1`, 102%; in that of `Cc1cc(=O)oc2cc(OCC(O)CNN3C(=O)c4cccc5c(N6CCN(C)CC6)ccc(c45)C3=O)ccc12` (stereo not drawn), 113%.
In the case of `C=C1CC[C@@H]2[C@]3(C)COC(c4cn[nH]c4-c4cccc(Cl)c4)O[C@@H]3CC[C@@]2(C)[C@@H]1C/C=C1/C(=O)OCC1O` (stereo partly drawn) it was -15.1% (active); in that of `S=C(Nc1ccc(OCc2nc3ccc(Cl)cc3[nH]2)cc1)NC1CCCCC1`, -37.1% (active); in that of `COc1cc(C2CC(c3ccc(Cl)cc3)=Nc3c(N)nc(N)nc3N2)ccc1Oc1nc(Nc2ccc(F)cc2)nc(N(C)C)n1` (stereo not drawn), 16.3%.
With `NS(=O)(=O)c1ccc(NC(=O)CSc2ccc(-c3ccccc3)nn2)c(Br)c1`, the growth is 99.2%.
`Cc1ccc(CSc2nc(-c3ccc(F)cc3)c(C#N)c(=O)[nH]2)cc1`: the growth is 56.6%.
In the case of `N#Cc1c(Cl)nc(SCc2ccc(F)cc2)nc1-c1ccc(F)cc1` it was 50.2%.
In the case of `Nc1n[nH]c2cccc(C#Cc3cccc(NC(=O)Nc4cc(C(F)(F)F)cc(C(F)(F)F)c4)c3)c12`, the growth was -9.4% (active).
Regarding `N/C(=N\c1nc2ccccc2s1)NC(=O)Nc1ccccc1Br`, the growth was -28.5% (active).
For the molecule `Cn1cc(-c2cc(N)n3nc(-c4cn(C)c5ccccc45)cc3n2)c2cc(F)ccc21`, the growth was -20.1% (active).
Under `CCCCSc1nc(NCCc2c[nH]c3ccccc23)c(C#N)c(-c2ccc(F)cc2)n1` stands 53.8%.
As for `COc1ccc2[nH]c(O)c(N=NC(=O)c3ccc4nc(-c5ccc(Cl)cc5)[nH]c4c3)c2c1`, the growth was 88.5%.
Regarding `COc1cccc(-c2ccc(/C=N/NC(=O)c3[nH]c4ccc(Br)cc4c3-c3ccccc3)o2)c1`, the growth was -38.4% (active).
Turning to `CN1CCc2c(sc3ncnc(N/N=C/c4ccc(Cl)cc4Cl)c23)C1`, the growth was -49.9% (active).
Turning to `O=c1[nH]c2ccccc2cc1CSc1ccc(Nc2nccc(-c3ccc4ccccc4c3)n2)cc1`, the growth is 92.5%.
Take `Brc1ccc(/C=C/c2n(Cc3ccc4ccccc4c3)c3ccccc3[n+]2Cc2ccc3ccccc3c2)cc1`: the growth was -48.7% (active).
In the case of `Cc1ccc2c(c1)C(=O)/C(=C/c1c[nH]c3ccccc13)S2` it was 14.9%; in that of `N#Cc1ccc(C(=O)CSc2nc3c(c(Nc4ccc(S(N)(=O)=O)cc4)n2)CCC3)cc1`, 101%; in that of `COc1ccc(C2NC(=S)NC(C)=C2C(=O)OC(C)C)cc1OC` (stereo not drawn), 100%.
Take `O=C1NC(=NC23CC4CC(CC(C4)C2)C3)N/C1=C\c1ccc2ncoc2c1`: the growth is -8.15% (active).
Turning to `Cc1ccc(C(=O)Nc2cccc(C(=O)NC(=S)Nc3ccc(S(N)(=O)=O)cc3)c2)cc1`, the growth was 84.7%.
With `CCN(CC)c1ccc(/C=N/Nc2nc(-c3ccc(C)cc3)cs2)c(O)c1`, the growth is 70%.
With `COc1cc(CNC(=O)C[C@H](C)CCC=C(C)C)ccc1OCc1cn(-c2ccc(Cl)c(Cl)c2)nn1`, the growth is 84%.
In the case of `COc1ccc(Nc2ncnc3sc4c(c23)CCN(Cc2ccccc2)C4)cc1` it was 68.2%; in that of `COc1ccc(OC)c(-n2cc(C#N)c(N)c2C(=O)c2ccc(Cl)cc2Cl)c1`, 2.46% (active); in that of `CCCCCCn1c(O)c(N=Nc2nc(-c3cc4ccccc4oc3=O)cs2)c2ccccc21`, 87.8%.
As to `C=C1CCC2C3(C)COC(c4ccccc4F)OC3CCC2(C)C1C/C=C1/C(=O)OCC1O` (stereo not drawn), the growth is -0.649% (active).
Under `COc1ccc2c(c1)c(-c1cc(N)n3nc(-c4c[nH]c5ccccc45)cc3n1)cn2C` stands -32.4% (active).
Take `COc1cccc(/C=C/c2nc3ccccc3c(=O)n2CC(=O)Nc2ccccc2)c1`: the growth is 97.7%.
On to `O=C(Nc1ccc(Cl)c(C(F)(F)F)c1)c1cncc(C#Cc2cnc3ccc(N4CCOCC4)nn23)c1`, for which the growth is -21.7% (active).
Under `CNC(=O)c1cc(Oc2ccc3nc(NC(=O)Nc4cccc(OC(F)(F)F)c4)sc3c2)ccn1` stands 62.7%.
`CC(C)CSc1nc(NCCc2c[nH]c3ccccc23)c(C#N)c(-c2ccc(F)cc2)n1`: the growth is 49.7%.
Regarding `NS(=O)(=O)c1ccc(N=Nc2c(O)n(CC(=O)Nc3ccccc3)c3ccccc23)cc1`, the growth is 48.7%.
